# In the supplement of paper PMC10849652:
# Of roughly 7,900 targets only a part is listed; those with a hit were picked by preference. About 0.6% of all pairs of compound and target were hits. Values without a mark were called inactive.
# Tests used:
# Assay in all cases: log2 fold change, soluble protein after heating vs DMSO (PISA); higher = thermal stabilisation; K562 cells, 10 uM, 30 min; active = over 0.2 and 3.5 SD of the protein, either way, in both replicates (recomputed)
# [1] = compound: CC[C@@H]1C(=O)N(C)c2cnc(Nc3ccc(C(=O)NC4CCN(C)CC4)cc3OC)nc2N1C1CCCC1
# Summary of the method: (§1)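 K562 cells (2×10^6 cells/mL) were treated with 10 μM compound for 30 min, and aliquots were heated for 3 min over 48°C-58°C. Pooled aliquots were extracted in PBS with 0.5% NP-40 at 4°C, and the supernatant after 21,000xg for 90 min was measured by TMTpro 16plex LC-MS/MS with channel sums equalised. Reported thermal stability, relative to control samples and from duplicates, is a log2 fold change.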
# [2] = compound: CC[C@@H]1C(=O)N(C)c2cnc(Nc3ccc(C(=O)N[C@H]4CC[C@H](N5CCN(CC6CC6)CC5)CC4)cc3OC)nc2N1C(C)C [volasertib]
# Summary of the method: as §1
# [3] = compound: CC[C@H](C)N1C=C(C2=C(C=C(C=C21)C3=CN=C(C=C3)N4CCNCC4)C(=O)NCC5=C(C=C(NC5=O)C)C)C
# Summary of the method: as §1
# [4] = compound: CC[C@H](C)[C@@H](C(=O)N[C@@H]([C@@H](C)O)C(=O)N[C@@H](CC(C)C)C(=O)[C@]1(CO1)C)NC(=O)[C@H]([C@@H](C)CC)N(C)C(=O)C [epoxomicin]
# Summary of the method: as §1
# [5] = compound: CCn1c(C(=O)N(C2CC2)C2CC2)cc2c3c(ncn3C)c(Nc3cc(C)n(C)n3)nc21
# Summary of the method: as §1
# [6] = compound: CCn1cc(-c2ccnc3[nH]c(-c4cccc(CN(C)C)c4)cc23)c(-c2ccc(NC(=O)N(C)C)cc2)n1
# Summary of the method: as §1
# [7] = compound: CN(C)CC(=O)Nc1ccc2[nH]c(=O)c3ccccc3c2c1
# Summary of the method: as §1
# [8] = compound: CN(CCOC1=CC=C(C=C1)C[C@H]2C(=O)NC(=O)S2)C3=CC=CC=N3 (racemic) [rosiglitazone]
# Summary of the method: as §1
# [9] = compound: CN1C2=C(C3=C1C(=O)N(N=C3)CC4=CC(=CC=C4)N)SC(=C2)S(=O)C
# Summary of the method: as §1
# [10] = compound: CN1CCC(CNc2ccc3ncc(-c4cccc(OC(F)(F)F)c4)n3n2)CC1
# Summary of the method: as §1
# [11] = compound: CN1CCN(CCOc2cc(OC3CCOCC3)c3c(Nc4c(Cl)ccc5c4OCO5)ncnc3c2)CC1 [saracatinib]
# Summary of the method: as §1
# [12] = compound: CN1CCN(c2nc(C3=C(c4c[nH]c5ccccc45)C(=O)NC3=O)c3ccccc3n2)CC1 [sotrastaurin]
# Summary of the method: as §1
# [13] = compound: CN1CC[C@H](c2c(O)cc(O)c3c(=O)cc(-c4ccccc4Cl)oc23)[C@H](O)C1 [alvocidib]
# Summary of the method: as §1
# [14] = compound: CN1CCc2c(c3ccccc3n2Cc2ccc(C(=O)NO)cc2)C1 [Tubastatin A]
# Summary of the method: as §1
# [15] = compound: CNC(=O)C1=CC=CC=C1NC2=NC(=NC=C2Cl)NC3=C(C=C(C=C3)N4CCOCC4)OC
# Summary of the method: as §1
# [16] = compound: CNC(=O)c1ccc(Nc2ncc(C(F)(F)F)c(NCc3nccnc3N(C)S(C)(=O)=O)n2)cc1 [defactinib]
# Summary of the method: as §1
# [17] = compound: CNCc1ccc(-c2[nH]c3cc(F)cc4c3c2CCNC4=O)cc1 [rucaparib]
# Summary of the method: as §1
# [18] = compound: CNc1nc(-c2ccc3c(N)n[nH]c3c2)cc(N2C[C@@H](C(=O)NC3CCCCC3)CC[C@H]2C)n1
# Summary of the method: as §1
# [19] = compound: COC(=O)N[C@@H](C)CNc1nccc(-c2cn(C(C)C)nc2-c2cc(Cl)cc(NS(C)(=O)=O)c2F)n1 [encorafenib]
# Summary of the method: as §1
# [20] = compound: COC(=O)[C@H](CCSC)NC(=O)C1=C(C=C(C=C1)NC[C@H](CS)N)C2=CC=CC=C2
# Summary of the method: as §1
# Chain of UniProt P11717 (P11717 whole entry, looked up): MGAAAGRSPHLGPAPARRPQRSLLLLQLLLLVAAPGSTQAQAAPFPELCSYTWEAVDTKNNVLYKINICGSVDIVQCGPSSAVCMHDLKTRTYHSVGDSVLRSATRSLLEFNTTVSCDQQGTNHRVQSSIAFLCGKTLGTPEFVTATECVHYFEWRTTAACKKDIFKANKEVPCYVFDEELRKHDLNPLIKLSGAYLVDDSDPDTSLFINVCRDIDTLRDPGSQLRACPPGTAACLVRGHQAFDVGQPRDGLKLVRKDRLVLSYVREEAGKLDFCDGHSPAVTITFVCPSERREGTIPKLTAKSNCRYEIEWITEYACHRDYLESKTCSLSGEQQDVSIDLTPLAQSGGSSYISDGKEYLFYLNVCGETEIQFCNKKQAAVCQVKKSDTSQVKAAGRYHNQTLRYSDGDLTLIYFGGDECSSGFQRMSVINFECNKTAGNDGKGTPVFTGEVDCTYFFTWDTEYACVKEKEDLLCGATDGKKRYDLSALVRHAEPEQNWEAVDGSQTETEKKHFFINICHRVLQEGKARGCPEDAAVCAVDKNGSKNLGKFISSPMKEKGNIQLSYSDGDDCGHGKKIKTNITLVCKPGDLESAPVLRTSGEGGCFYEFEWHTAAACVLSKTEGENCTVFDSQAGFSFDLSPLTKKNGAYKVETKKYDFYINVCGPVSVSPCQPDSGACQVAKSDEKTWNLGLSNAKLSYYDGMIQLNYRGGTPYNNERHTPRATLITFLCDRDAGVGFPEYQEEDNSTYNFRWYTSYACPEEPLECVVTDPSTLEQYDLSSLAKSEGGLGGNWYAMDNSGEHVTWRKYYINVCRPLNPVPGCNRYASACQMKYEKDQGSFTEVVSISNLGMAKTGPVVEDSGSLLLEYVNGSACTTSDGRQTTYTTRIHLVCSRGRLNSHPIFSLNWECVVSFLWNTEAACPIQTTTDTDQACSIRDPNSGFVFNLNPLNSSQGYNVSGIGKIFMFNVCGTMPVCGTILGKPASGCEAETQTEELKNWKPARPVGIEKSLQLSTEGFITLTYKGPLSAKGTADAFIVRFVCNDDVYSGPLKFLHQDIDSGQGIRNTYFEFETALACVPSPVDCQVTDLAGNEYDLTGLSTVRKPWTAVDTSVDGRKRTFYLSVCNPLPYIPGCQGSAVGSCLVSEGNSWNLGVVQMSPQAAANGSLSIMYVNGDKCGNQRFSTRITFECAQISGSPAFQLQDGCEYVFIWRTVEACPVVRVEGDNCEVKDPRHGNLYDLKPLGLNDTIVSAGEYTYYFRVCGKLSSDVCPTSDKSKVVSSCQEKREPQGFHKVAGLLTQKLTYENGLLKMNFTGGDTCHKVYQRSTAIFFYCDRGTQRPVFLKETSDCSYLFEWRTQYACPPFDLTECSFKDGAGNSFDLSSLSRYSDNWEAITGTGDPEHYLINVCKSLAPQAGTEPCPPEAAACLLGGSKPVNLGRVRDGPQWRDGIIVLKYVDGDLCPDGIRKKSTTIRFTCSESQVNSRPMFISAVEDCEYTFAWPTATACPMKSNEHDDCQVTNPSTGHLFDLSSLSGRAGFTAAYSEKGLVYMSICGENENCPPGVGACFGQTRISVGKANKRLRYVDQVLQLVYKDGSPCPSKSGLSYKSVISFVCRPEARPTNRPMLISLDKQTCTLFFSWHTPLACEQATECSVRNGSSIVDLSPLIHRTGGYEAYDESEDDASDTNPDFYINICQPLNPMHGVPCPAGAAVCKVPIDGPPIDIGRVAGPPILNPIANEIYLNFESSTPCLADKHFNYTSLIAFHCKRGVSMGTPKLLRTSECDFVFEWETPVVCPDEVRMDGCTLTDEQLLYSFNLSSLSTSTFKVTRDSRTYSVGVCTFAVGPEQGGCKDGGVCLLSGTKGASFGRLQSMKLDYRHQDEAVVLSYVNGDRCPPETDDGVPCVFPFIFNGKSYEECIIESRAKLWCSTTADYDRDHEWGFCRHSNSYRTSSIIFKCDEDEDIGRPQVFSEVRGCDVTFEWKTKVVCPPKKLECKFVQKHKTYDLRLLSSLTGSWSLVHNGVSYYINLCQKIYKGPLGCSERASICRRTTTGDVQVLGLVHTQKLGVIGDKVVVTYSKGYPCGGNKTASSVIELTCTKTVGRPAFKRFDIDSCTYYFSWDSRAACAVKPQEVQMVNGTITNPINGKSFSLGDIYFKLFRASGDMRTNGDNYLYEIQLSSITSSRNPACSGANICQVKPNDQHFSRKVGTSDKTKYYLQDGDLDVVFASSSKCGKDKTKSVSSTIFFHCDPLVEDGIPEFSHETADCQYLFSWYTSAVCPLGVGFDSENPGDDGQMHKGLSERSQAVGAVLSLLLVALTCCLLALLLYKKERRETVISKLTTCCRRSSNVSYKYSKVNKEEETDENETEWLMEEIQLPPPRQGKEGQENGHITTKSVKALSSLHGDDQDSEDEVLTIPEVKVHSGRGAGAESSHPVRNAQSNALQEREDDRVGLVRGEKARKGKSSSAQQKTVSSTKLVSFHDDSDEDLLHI
# Chain of UniProt Q8WV07 (Q8WV07 whole entry, looked up): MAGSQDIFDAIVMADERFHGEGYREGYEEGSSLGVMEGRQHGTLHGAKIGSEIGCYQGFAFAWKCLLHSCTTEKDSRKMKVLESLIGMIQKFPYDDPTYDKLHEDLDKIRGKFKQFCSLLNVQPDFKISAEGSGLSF
# Chain of UniProt Q96GA3 (Q96GA3 whole entry, looked up): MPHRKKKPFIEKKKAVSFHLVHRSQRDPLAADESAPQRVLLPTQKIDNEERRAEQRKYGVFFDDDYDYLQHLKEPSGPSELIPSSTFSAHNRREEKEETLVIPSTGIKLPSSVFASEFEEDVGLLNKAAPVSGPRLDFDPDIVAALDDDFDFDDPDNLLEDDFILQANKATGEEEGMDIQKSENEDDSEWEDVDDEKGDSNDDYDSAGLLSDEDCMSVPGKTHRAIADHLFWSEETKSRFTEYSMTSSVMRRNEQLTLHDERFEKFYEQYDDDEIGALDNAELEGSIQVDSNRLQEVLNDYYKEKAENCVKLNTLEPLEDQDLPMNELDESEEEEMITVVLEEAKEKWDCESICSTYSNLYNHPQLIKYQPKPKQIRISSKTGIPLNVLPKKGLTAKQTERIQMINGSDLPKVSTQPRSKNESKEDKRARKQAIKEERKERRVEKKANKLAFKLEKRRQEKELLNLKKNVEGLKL
# Chain of UniProt Q9H0B6 (Q9H0B6 whole entry, looked up): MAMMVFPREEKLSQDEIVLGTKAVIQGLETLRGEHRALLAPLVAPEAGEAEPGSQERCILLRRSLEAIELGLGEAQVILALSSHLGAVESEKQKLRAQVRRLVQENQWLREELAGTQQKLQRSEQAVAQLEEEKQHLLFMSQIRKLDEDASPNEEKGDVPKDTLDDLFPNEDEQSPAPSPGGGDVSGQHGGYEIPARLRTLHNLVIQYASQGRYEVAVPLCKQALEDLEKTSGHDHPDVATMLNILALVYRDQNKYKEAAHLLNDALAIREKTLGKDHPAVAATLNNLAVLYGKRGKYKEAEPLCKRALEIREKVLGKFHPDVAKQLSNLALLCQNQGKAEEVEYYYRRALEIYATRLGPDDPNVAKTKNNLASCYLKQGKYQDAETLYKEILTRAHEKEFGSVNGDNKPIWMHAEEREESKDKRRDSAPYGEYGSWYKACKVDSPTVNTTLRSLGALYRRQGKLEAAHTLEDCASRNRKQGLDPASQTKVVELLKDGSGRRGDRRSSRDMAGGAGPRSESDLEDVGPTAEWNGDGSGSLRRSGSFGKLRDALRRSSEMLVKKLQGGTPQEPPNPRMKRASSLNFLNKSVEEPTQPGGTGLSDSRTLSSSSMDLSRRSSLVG
# Chain of UniProt Q9NYL2 (Q9NYL2 whole entry, looked up): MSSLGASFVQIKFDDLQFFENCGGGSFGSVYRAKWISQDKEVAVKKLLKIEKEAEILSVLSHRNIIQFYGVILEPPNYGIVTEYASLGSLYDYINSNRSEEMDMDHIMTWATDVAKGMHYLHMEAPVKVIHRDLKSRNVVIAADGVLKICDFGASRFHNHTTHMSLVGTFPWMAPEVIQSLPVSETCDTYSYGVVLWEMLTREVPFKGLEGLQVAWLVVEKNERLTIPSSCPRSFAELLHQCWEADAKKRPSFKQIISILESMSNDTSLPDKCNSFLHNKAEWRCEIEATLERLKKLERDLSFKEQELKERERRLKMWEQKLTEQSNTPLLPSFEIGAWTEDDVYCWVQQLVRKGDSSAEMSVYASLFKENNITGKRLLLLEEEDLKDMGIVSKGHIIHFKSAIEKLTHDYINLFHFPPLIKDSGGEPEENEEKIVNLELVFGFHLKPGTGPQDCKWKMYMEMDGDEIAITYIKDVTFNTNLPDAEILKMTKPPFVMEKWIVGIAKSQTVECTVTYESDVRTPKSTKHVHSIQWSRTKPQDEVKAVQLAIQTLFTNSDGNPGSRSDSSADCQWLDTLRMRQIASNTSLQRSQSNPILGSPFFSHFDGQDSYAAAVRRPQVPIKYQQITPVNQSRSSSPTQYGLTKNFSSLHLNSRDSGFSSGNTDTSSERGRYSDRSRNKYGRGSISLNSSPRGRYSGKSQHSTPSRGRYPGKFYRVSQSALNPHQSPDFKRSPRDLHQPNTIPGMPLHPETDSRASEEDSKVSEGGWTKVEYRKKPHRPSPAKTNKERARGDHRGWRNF
# Chain of UniProt P36507 (P36507 whole entry, looked up): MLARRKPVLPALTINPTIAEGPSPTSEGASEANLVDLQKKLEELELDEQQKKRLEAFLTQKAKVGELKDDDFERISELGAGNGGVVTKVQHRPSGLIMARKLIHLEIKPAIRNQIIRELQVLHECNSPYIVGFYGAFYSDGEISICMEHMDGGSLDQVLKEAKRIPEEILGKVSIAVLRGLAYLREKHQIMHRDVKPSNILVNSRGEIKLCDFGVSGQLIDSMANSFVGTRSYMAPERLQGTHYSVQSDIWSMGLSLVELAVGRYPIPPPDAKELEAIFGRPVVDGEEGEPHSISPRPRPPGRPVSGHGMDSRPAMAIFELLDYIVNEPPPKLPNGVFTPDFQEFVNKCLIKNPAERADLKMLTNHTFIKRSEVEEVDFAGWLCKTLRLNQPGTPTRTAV
Target,log2 fold change [1],log2 fold change [2],log2 fold change [3],log2 fold change [4],log2 fold change [5],log2 fold change [6],log2 fold change [7],log2 fold change [8],log2 fold change [9],log2 fold change [10],log2 fold change [11],log2 fold change [12],log2 fold change [13],log2 fold change [14],log2 fold change [15],log2 fold change [16],log2 fold change [17],log2 fold change [18],log2 fold change [19],log2 fold change [20]
LARP4B (UniProt Q92615),0.025,-0.15,0.061,-0.037,-0.052,0.073,0.034,-0.02,0.096,-0.218,-0.009,-0.083,0.004,-0.033,-0.025,-0.037,0.273,0.02,0.094,0.032
MAP3K20 (UniProt Q9NYL2),0.038,-0.026,0.08,0.008,0.011,-0.016,-0.02,0.035,0.126,-0.12,-0.106,0.055,0.065,0.004,0.054,-0.018,0.002,0.01,0.02,-0.034
IGF2R (UniProt P11717),-1.09 (active),-0.875 (active),-0.033,0.002,0.018,-0.013,-0.023,-0.024,-0.013,-0.607 (active),-0.015,0.004,-0.008,-0.004,0.061,-0.01,-0.027,-0.008,0.045,0.005
LMBRD1 (UniProt Q9NUN5),-0.073,0.032,0.015,0.065,-0.01,-0.015,0.015,-0.016,0.133,-0.351,0.154,0.023,0.042,0.098,0.052,0.047,-0.023,-0.173,0.053,-0.057
LDLR (UniProt P01130),-0.135,-0.176,-0.028,0.031,-0.007,0.058,-0.059,0.009,-0.004,0.064,0.113,0.003,-0.04,-0.002,0.003,-0.033,0,-0.065,0.01,0.104
KPNA1 (UniProt P52294),-0.039,-0.312 (active),0.115,-0.051,0.022,0.004,0.055,0.055,0.104,-0.082,-0.014,-0.174,-0.019,0.021,0.006,-0.064,0.151,-0.078,0.197,0
LMNB2 (UniProt Q03252),0.027,-0.077,0.024,0.028,-0.061,0.043,-0.033,-0.005,-0.01,0.014,-0.031,-0.127,-0.02,0.02,0.027,-0.201,-0.085,-0.073,-0.009,0.049
MAP2K2 (UniProt P36507),-0.12,0.084,0.077,0.044,-0.02,-0.06,0.022,0.04,-0.056,-0.1,0.012,-0.037,-0.024,0.01,-0.138,-0.056,-0.039,-0.021,-0.074,0.001
LARP7 isoform 3 (UniProt Q4G0J3),-0.047,-0.155,0.051,-0.081,0.034,-0.032,0.064,0.003,0.014,-0.075,0.015,-0.076,-0.234 (active),-0.002,-0.04,-0.328 (active),-0.164,0.003,0.034,-0.019
ITIH4 (UniProt Q14624),-0.18,-0.311,-0.248,-0.318,0.108,0.102,-0.012,0.129,0.177,-0.413,0.045,0.271,0.005,-0.003,-0.001,0.101,-0.142,-0.124,-0.001,-0.009
LTV1 (UniProt Q96GA3),0.09,0.004,0.06,-0.109,0.021,0.023,-0.049,-0.032,0.189,0.104,-0.09,-0.037,0.151,0.16,0.083,0.145,0.074,0.081,0.109,-0.061
LNPK (UniProt Q9C0E8),0.02,0.024,-0.038,-0.007,-0.032,0.018,-0.042,0.01,0.012,0.059,0.085,0.047,-0.006,-0.034,0.012,0.009,-0.015,-0.045,-0.013,0.039
LTO1 (UniProt Q8WV07),-0.018,0.322,0.058,0.063,-0.008,-0.029,-0.312 (active),0.013,-0.105,0.035,0.071,-0.003,-0.01,-0.288,0.01,0.051,0.03,0.073,-0.016,-0.314 (active)
KIFBP (UniProt Q96EK5),-0.007,-0.333 (active),0.11,-0.035,-0.036,0.017,0.038,0.11,0.095,-0.046,-0.039,0.029,-0.021,-0.01,0.02,-0.092,0.045,-0.019,0.049,-0.134
MAP1LC3B2 (UniProt A6NCE7),-0.074,-0.072,0.05,0,-0.003,0.004,0,0.044,-0.015,0.108,0.016,-0.115,-0.063,0.037,0.026,-0.015,0.004,-0.015,0.032,-0.048
KLC2 (UniProt Q9H0B6),-0.03,-0.059,0.038,0.015,-0.046,0.02,-0.003,0.057,-0.013,-0.131,-0.107,-0.032,-0.095,0.086,-0.017,-0.13,0.001,0.051,0.036,-0.051
